Experimental data taken from PubChem BioAssay (NCATS).
Results filed as inconclusive are left out. Active and inactive are the calls of the source. The call rests on the fitted dose curve; in most records, active means well fitted curve in the direction sought with a large enough effect; inconclusive means small, poorly fitted or top-dose-only effect, or another doubt; inactive means no such curve, though single readings can be large; an effect the other way counts as inactive or inconclusive. Where a SMILES comes first, the peptide text is derived from it. [ ]: non-standard residue; d: D form. pGlu = O=C1CC[C@@H](C(=O)O)N1

How the values were obtained:
MKL-1 = experiment: qHTS assay to identify novel small-molecules to repurpose for Merkel cell carcinoma treatment (AID 1296009); details: MCC and control cell lines, CellTiter-Glo viability, 72 h; series mostly up to 46 µM; further: nearly all actives have a fitted effect of over 60% in size
In short: (§1)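 After compound transfer in DMSO, plates were kept 72 hr at 37 degree celsius. Luminescent ATP signal from CellTiter-Glo served as viability measure, normalized against DMSO and no-cell controls.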

MKL-2 = experiment: as above; details: MCC and control cell lines, CellTiter-Glo viability, 72 h; series mostly up to 46 µM
In short: as §1

WaGa = experiment: as above; details: MCC and control cell lines, CellTiter-Glo viability, 72 h; series mostly up to 46 µM
In short: as §1

C33A = experiment: Primary qHTS to identify gynecologic anti-cancer compounds using libraries of approved drugs and bioactive compounds (AID 1345084); details: Gynecologic cancer cell panel viability, ATPlite luminescence, 48 h; series mostly up to 57.5 µM; further: nearly all actives have a fitted effect of over 55% in size
In short: (§2)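 Measured: luminescence after ATPlite addition (15 min, RT). Exposure: 48 h, 37 C, 5% CO2.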

CAOV3 = experiment: as above; details: Gynecologic cancer cell panel viability, ATPlite luminescence, 48 h; series mostly up to 57.5 µM
In short: as §2

CASKI = experiment: as above; details: Gynecologic cancer cell panel viability, ATPlite luminescence, 48 h; series mostly up to 57.5 µM
In short: as §2

Es-2 = experiment: as above; details: Gynecologic cancer cell panel viability, ATPlite luminescence, 48 h; series mostly up to 57.5 µM
In short: as §2

HeLa = experiment: as above; details: Gynecologic cancer cell panel viability, ATPlite luminescence, 48 h; series mostly up to 57.5 µM
In short: as §2

UISO = experiment: qHTS assay to identify novel small-molecules to repurpose for Merkel cell carcinoma treatment (AID 1296009); details: MCC and control cell lines, CellTiter-Glo viability, 72 h; series mostly up to 46 µM; further: nearly all actives have a fitted effect of over 60% in size
In short: as §1

NIH3T3 = experiment: as above; details: MCC and control cell lines, CellTiter-Glo viability, 72 h; at 44.8 µM (top of the series) unless noted
In short: as §1

Measured: Potency
Potency means the concentration at half of the fitted maximal effect.

CN1CCC(N(Cc2cccs2)c2ccccc2)CC1
inactive: MKL-1 | MKL-2 | WaGa | C33A | CAOV3 | CASKI | Es-2 | HeLa

O=S(=O)(O)c1ccc2nc(-c3ccccc3)[nH]c2c1
inactive: MKL-1 | MKL-2 | UISO | CAOV3 | CASKI | Es-2 | HeLa

CCc1cc2cc(OC)c(OC)cc2c(Cc2ccccc2)n1
inactive: MKL-1 | UISO | WaGa | C33A | CAOV3 | CASKI | Es-2 | HeLa

CC(=O)Oc1ccc(C2(c3ccc(OC(C)=O)cc3)Oc3ccccc3NC2=O)cc1
inactive: MKL-1 | MKL-2 | C33A

CO[C@@H]1[C@@H](O[C@@H]2O[C@H](C)[C@@H](O[C@H]3C[C@@](C)(O)[C@@H](O)[C@H](C)O3)[C@H](N(C)C)[C@H]2O)[C@@H](CC=O)C[C@@H](C)[C@@H](O[C@@H]2CC[C@H](N(C)C)[C@@H](C)O2)/C=C/C=C/C[C@@H](C)OC(=O)C[C@H]1OC(C)=O
inactive: MKL-1 | MKL-2 | UISO | C33A | CAOV3 | CASKI | Es-2 | HeLa

CN(C)CCOC(c1ccccc1)c1ccc(Br)cc1 (centres undefined)
inactive: MKL-1 | UISO | C33A | CAOV3 | CASKI | Es-2 | HeLa
active: WaGa 23.7 µM

Nc1ccc2cc3ccc(N)cc3nc2c1
active: MKL-1 4.22 µM | UISO 8.41 µM | WaGa 2.66 µM | C33A 28.2 µM | CAOV3 8.91 µM | CASKI 11.2 µM | Es-2 8.91 µM | HeLa 17.8 µM

CCCCCCOC(=O)NC(=N)c1ccc(NCc2nc3cc(C(=O)N(CCC(=O)OCC)c4ccccn4)ccc3n2C)cc1
inactive: UISO | C33A | CAOV3 | CASKI | HeLa
active: MKL-1 8.41 µM | MKL-2 15 µM

N#CSCC(=O)O
inactive: MKL-1 | NIH3T3 | UISO | WaGa | C33A | CAOV3 | CASKI | Es-2 | HeLa

O=c1[nH]sc2cc(Cl)ccc12
inactive: MKL-1 | MKL-2 | WaGa | CASKI | HeLa

Nc1nc(=O)n([C@@H]2O[C@H](CO)[C@@H](O)[C@@H]2F)cc1I
inactive: MKL-1 | MKL-2 | C33A | CAOV3 | CASKI | Es-2 | HeLa

Nc1nc2ccccc2n1Cc1ccc(F)cc1
inactive: MKL-1 | NIH3T3 | C33A | CAOV3 | CASKI | Es-2 | HeLa

Oc1ccc(CCNCCCCCCNCCc2ccccc2)cc1O
inactive: Es-2 | HeLa
active: MKL-1 2.11 µM | MKL-2 0.596 µM | WaGa 10.6 µM

CCCCCCCCCCCCCCCC[N+](C)(C)Cc1ccccc1
active: MKL-1 5.96 µM | MKL-2 0.335 µM | UISO 4.22 µM | C33A 28.2 µM | CAOV3 20 µM | HeLa 25.1 µM

CCCCC/C=C\C/C=C\CCCCCCCC(=O)NC(C)c1ccccc1 (centres undefined)
inactive: MKL-1 | UISO | WaGa | C33A | CAOV3 | CASKI | Es-2 | HeLa

C[N+]1(CC2COC(c3ccccc3)(c3ccccc3)O2)CCCCC1 (centres undefined)
inactive: MKL-1 | UISO | WaGa | C33A | CAOV3 | CASKI | Es-2 | HeLa

COc1cc2nc(Cl)nc(N)c2cc1OC
inactive: MKL-1 | MKL-2 | C33A | CASKI | Es-2 | HeLa

CCNC(=O)[C@@H]1CCCN1C(=O)[C@H](CCCN=C(N)N)NC(=O)[C@H](CC(C)C)NC(=O)CNC(=O)[C@H](Cc1ccc(O)cc1)NC(=O)[C@H](CO)NC(=O)[C@H](Cc1c[nH]c2ccccc12)NC(=O)[C@H](Cc1cnc[nH]1)NC(=O)[C@@H]1CCC(=O)N1 ([pGlu]HWSYGLRP-NHEt)
inactive: MKL-1 | UISO | WaGa | C33A | CAOV3 | CASKI | Es-2 | HeLa

O=C1Nc2cc(Cl)ccc2Oc2ccccc21
inactive: MKL-1 | MKL-2 | WaGa | C33A | CAOV3 | CASKI | Es-2 | HeLa

CCCC(=O)O[C@]1(C(=O)CC)CC[C@H]2[C@@H]3CCC4=CC(=O)CC[C@]4(C)[C@H]3[C@@H](O)C[C@@]21C
inactive: MKL-1 | MKL-2 | UISO | C33A | CAOV3 | CASKI | Es-2 | HeLa

Cc1oc(-c2ccccc2)nc1CCC(=O)c1ccc(CC2SC(=O)NC2=O)cc1 (centres undefined)
inactive: MKL-1 | MKL-2 | UISO | C33A | CAOV3 | CASKI | Es-2 | HeLa

CC(C)(C)C1CCC(CC2=C(O)c3ccccc3C(=O)C2=O)CC1 (centres undefined)
inactive: MKL-1 | MKL-2 | WaGa | C33A | CAOV3 | CASKI | Es-2 | HeLa

CCOC(=O)N1CCC(Nc2ccc(Cl)cc2N)CC1
inactive: WaGa | C33A | CASKI | Es-2 | HeLa
active: MKL-1 21.1 µM | MKL-2 26.6 µM

CC(C)C[C@H](NC(=O)CNC(=O)[C@H](Cc1ccc(O)cc1)NC(=O)[C@H](CO)NC(=O)[C@H](Cc1c[nH]c2ccccc12)NC(=O)[C@H](Cc1cnc[nH]1)NC(=O)[C@@H]1CCC(=O)N1)C(=O)N[C@@H](CCCN=C(N)N)C(=O)N1CCC[C@H]1C(=O)NCC(N)=O (stereo in doubt)
inactive: MKL-1 | MKL-2 | WaGa

O=C1Nc2ccccc2C1(c1ccc(O)cc1)c1ccc(O)cc1
inactive: MKL-1 | MKL-2 | CASKI | Es-2 | HeLa

C[N+](C)(CCOc1ccccc1)Cc1cccs1
inactive: MKL-1 | MKL-2 | UISO | C33A | CASKI | Es-2 | HeLa

O=C1OC2(c3ccccc31)c1cc(I)c(O)c(I)c1Oc1c2cc(I)c(O)c1I
inactive: MKL-1 | UISO | WaGa | C33A | CAOV3 | CASKI | Es-2 | HeLa

O=C(NO)c1ccccc1
active: WaGa 32.6 µM
inactive: MKL-1 | UISO | C33A | CAOV3 | CASKI | Es-2 | HeLa

CCC[C@H](N[C@@H](C)C(=O)N1[C@H](C(=O)O)C[C@@H]2CCCC[C@@H]21)C(=O)OCC
inactive: MKL-1 | MKL-2 | UISO | C33A | CAOV3 | CASKI | Es-2 | HeLa

CC(C)(Oc1ccc(Cl)cc1)C(=O)OCCCOC(=O)C(C)(C)Oc1ccc(Cl)cc1
inactive: MKL-1 | UISO | WaGa | C33A | CAOV3 | CASKI | Es-2 | HeLa

O=C1NCCN1CCN1CCC(c2cn(-c3ccc(F)cc3)c3ccc(Cl)cc23)CC1
active: MKL-1 8.41 µM | MKL-2 2.99 µM | WaGa 10.6 µM | C33A 20 µM | CASKI 35.5 µM

CC(=O)/C=C/C=C1/C2CCC(C2)C1(C)C (centres undefined)
inactive: MKL-1 | UISO | C33A | CAOV3 | CASKI | Es-2 | HeLa

O=C(CCC1CCN(Cc2ccccc2)CC1)c1ccc2c(c1)NCCCC2
inactive: MKL-1 | UISO | WaGa | C33A | CASKI | Es-2 | HeLa

CCC1=C[C@@H]2CN(C1)Cc1c([nH]c3ccccc13)[C@@](C(=O)OC)(c1cc3c(cc1OC)N(C)[C@H]1[C@@](O)(C(=O)OC)[C@H](OC(C)=O)[C@]4(CC)C=CCN5CC[C@]31[C@@H]54)C2
active: MKL-2 0.0188 µM | UISO 0.0119 µM | CAOV3 10 µM
